# Where a name gives a salt, the structure may show the parent alone.
# Test system: Brugia pahangi adult female
# Assay: IC50 motility inhibition on day 3
# Conditions: 3 days
# Description: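 Single adult female Brugia pahangi worms in 24-well plates (RPMI-1640, 5% FBS, 37 °C) were treated with 10 µM of each compound from a 2121-drug library (4 replicates; 1% DMSO vehicle and 10 µM auranofin controls). Motility was recorded with WormAssay dark-field imaging, and % inhibition of motility on day 3 is relative to vehicle. IC50 values for selected hits come from a 6-point dilution series (30 to 0.1 µM) fitted in GraphPad Prism.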
row,Structure (SMILES),IC50 motility inhibition on day 3 [µM]
1,O=C(Nc1ccc([N+](=O)[O-])cc1Cl)c1cc(Cl)ccc1O [niclosamide],1.17
2,O=C(CCN1CCC(c2ccccc2)C1)c1ccc2c(c1)OCCO2 (stereo not given) [Proroxan],8.53
3,CC[n+]1c(-c2ccccc2)c2cc(N)ccc2c2ccc(N)cc21 [homidium bromide],5.43
4,COc1cc(NC(C)CCCN)c2ncccc2c1 (stereo not given) [primaquine diphosphate],5.06
5,O=C(Nc1ncc([N+](=O)[O-])s1)c1ccccc1O [Tizoxanide],3.4
6,Clc1ccc(CSC(Cn2ccnc2)c2ccc(Cl)cc2Cl)cc1 (stereo not given) [sulconazole nitrate],4.62
7,CN(C)c1ccc(C(=C2C=CC(=[N+](C)C)C=C2)c2ccc(N(C)C)cc2)cc1 [gentian violet],0.3
8,C1CCC(C(CC2CCCCN2)C2CCCCC2)CC1 (stereo not given) [perhexiline maleate],7.46
9,Oc1c(I)cc(I)c2cccnc12 [iodoquinol],1.9
10,CSc1ccc2c(c1)N(CCC1CCCCN1C)c1ccccc1S2 (stereo not given) [Thioridazine hydrochloride],8.08
